Laboratory results as given in PubChem BioAssay AID2289 (National Center for Advancing Translational Sciences (NCATS), 2010).
Out of some 340,000 compounds screened, about 3,300 (0.97%) were called active. Not shown: some 9% with an inconclusive outcome. Calls come from the whole dose curve; as a rule, active = well fitted inhibition curve with a large enough effect; inconclusive = small, poorly fitted or top-dose-only effect, or effect the other way; inactive = flat fitted curve, though single readings scatter. The list shows a part of the results.

Assay: qHTS Assay for Modulators of miRNAs and/or Inhibitors of miR-21; note: nearly all actives have a fitted effect of over 55% in size
Conditions: HeLa miR-21-FLuc reporter, luciferase luminescence, 48 h; actives lower the signal
Summary of the method: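 Luminescence from a firefly luciferase reporter carrying a miR-21 binding site downstream, stably expressed under a CMV promoter in HeLa cells that make miR-21 endogenously, reports miRNA modulation after 48 h compound exposure up to approximately 40uM final.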
Potency is the fitted concentration of half-maximal effect.

Potency, active:
O=C(Nc1cc2c(cc1Cl)OCCCO2)c1ccco1 3.69 µM
c1ccc(CSCc2nc3ccccc3[nH]2)cc1 7.36 µM
O=c1[nH]c2ccccc2c2cn(-c3ccccc3)nc12 4.65 µM
Clc1nc(-c2cccnc2)nc2scc(-c3ccccc3)c12 7.36 µM
c1cn2c(NC3CCCC3)c(-c3ccc(N4CCOCC4)cc3)nc2cn1 6.56 µM
COc1cc(/C=N/Nc2ccc(C(=O)O)cc2)cc(OC)c1OC 2.33 µM
CN1N=C(C(=O)N2CCc3c([nH]c4ccccc34)C2c2ccccc2Cl)CCC1=O (centres undefined) 10.4 µM
Cc1ccc(NC(=O)C(=O)c2ccc(C)cc2)cc1 2.93 µM
CCOC(=O)c1sc(-c2ccccc2)cc1N 3.98 µM
CCNc1nc(NCC)nc(N/N=C/c2ccc(O)c(O)c2)n1 18.5 µM
COc1ccc2c(c1)CC/C(=C\c1ccc(C)o1)C2=O 2.93 µM
COc1ccccc1-c1ccc(NC2CCCCC2)nn1 7.36 µM
CCCc1cc(=O)n2[nH]c(-c3ccccc3)cc2n1 4.14 µM
CNC(=O)c1ccc2nc(CCc3ccccc3)oc2c1 5.85 µM
CNc1nc(-c2ccc3c(c2)CCN3C(=O)c2ccccc2C)cs1 4.65 µM
Cc1ccc(C(=O)Cn2nnc3ccccc32)cc1C 1.31 µM
COc1ccc2c(c1)-c1nc(NC(=O)c3ccco3)sc1CC2 13.1 µM
Fc1cccc(CSc2ccc(-c3ccco3)nn2)c1 16.5 µM
Brc1ccc(-c2cn3cc(Cc4ccccc4)sc3n2)cc1 0.329 µM
C/C(=N\Nc1ccc(Cl)c(C(=O)O)c1)c1ccccn1 16.5 µM
Clc1ccccc1OCc1nnc(-c2ccccc2Br)o1 4.65 µM
Fc1ccc(OCc2nnc(-c3ccccc3Br)o2)c(Cl)c1 13.1 µM
CCC(=O)Nc1nnc(/C=C/c2ccccc2)s1 13.1 µM
O=C(Nc1ncc(Cc2cccc(Cl)c2)s1)C1CCCO1 (centres undefined) 7.36 µM
Cc1cccc(Nc2n[nH]c(C)c2[N+](=O)[O-])c1 0.736 µM
CC1CCC/C(=C\Nc2ccc(O)cc2)C1=O (centres undefined) 10.4 µM
COc1ccc(C2=NN(S(C)(=O)=O)C(c3cccs3)C2)cc1 (centres undefined) 2.61 µM
O=C(CC1NCCc2ccccc21)Nc1cccc(Cl)c1 (centres undefined) 16.5 µM
O=C(c1ccc(F)cc1)c1ccc(N2CCCCC2)cc1 4.65 µM
COc1ccc(-c2c(C)c3ccc(O)cc3oc2=O)cc1 9.27 µM
CC(=O)c1sc(NCc2ccc(C)cc2)nc1C 5.21 µM
CCOc1ccc(Nc2oc(Cc3ccccc3)nc2C#N)cc1 11.7 µM
O=C(Nc1cc2c(cc1Cl)OCCO2)c1ccco1 6.56 µM
CC(=O)c1sc(N/N=C\c2ccc(Br)cc2)nc1C 5.21 µM
Cc1ccc(O)c(-c2cc(-c3cccc(Br)c3)n[nH]2)c1 6.56 µM
COC(=O)c1sc(-c2ccc(C(C)(C)C)cc2)cc1NC(=O)COCC(=O)O 11.7 µM
CCOC(=O)/C=C(\C)N1N=C(c2ccccc2)CC1c1ccccc1 (centres undefined) 2.33 µM
CCOc1cccc2c1OC1(CCCCC1)N1N=C(c3cccnc3)CC21 (centres undefined) 16.5 µM
Cc1ccc(/C=C(\C#N)C(=O)Nc2ccc(Br)cc2)o1 0.656 µM
COc1ccccc1/C=C/C(=O)N1CCC(c2ccccc2)C1 (centres undefined) 2.93 µM
Cc1ccc(NC(=O)c2cnc3ccccc3n2)cc1C 1.31 µM
O=C(Nc1ccc(N2CCOCC2)cc1)c1nc2ccccc2s1 0.0826 µM
Cc1ccc2nc(-c3ccc(Cl)c(NC(=O)c4ccc5c(c4)OCCO5)c3)oc2c1 7.36 µM
CCn1c(-c2ccc(F)cc2)cnc1SCC(=O)N1CCc2ccccc21 11.7 µM
COc1ccc(CNC(=O)Nc2ccccc2)cc1 4.65 µM
Cc1nc(-c2ccc(Cl)cc2)sc1C(=O)O 11.7 µM
COc1ccc(NC(=O)Nc2ccccc2F)cc1Cl 2.07 µM
c1ccc(CCn2nnc3ccccc32)cc1 14.7 µM
Cn1nc(NC(=O)C(F)(F)F)c2ncc(-c3ccc(Cl)cc3)nc21 9.27 µM
COc1ccccc1Nc1nc(N)nc(CSC(=S)N2CCCCC2)n1 14.7 µM
COc1cccc(C(=O)/C=C/Nc2ccc(S(=O)(=O)Nc3ncccn3)cc2)c1 11.7 µM
Cc1cc(O)c(-c2cc(C(=O)Nc3cccnc3)[nH]n2)cc1C 0.414 µM
COC(=O)c1sccc1N/N=C/c1cccc(Oc2ccccc2)c1 1.85 µM
COc1cc(Cl)ccc1OCc1cc(C(=O)N(C)CCc2cnn(C)c2)no1 5.85 µM
O=C(Nc1ccc(F)cc1F)c1ccc2ncsc2c1 13.1 µM
CC(C)(C)n1cnc2cc(NC(=O)c3cccs3)ccc21 1.65 µM
CC(C)(C)C(=O)c1cnc(Nc2ccccc2)s1 2.33 µM
CC1CCc2sc3nc(N4CCN(CCO)CC4)n4ncnc4c3c2C1 (centres undefined) 13.1 µM
Cc1ccc2oc(-c3ccco3)cc(=O)c2c1 5.85 µM
Cc1ccc2c(c1)c1ncnc(N3CCOCC3)c1n2C 13.1 µM
Cc1c(C(=O)N2CCc3ccccc32)oc2ccccc12 0.736 µM
Cc1ccc(Nc2nc(N)nc(CSC(=S)N3CCOCC3)n2)c(C)c1 10.4 µM
CC(=O)c1ccc(NC(=O)/C(Cl)=C/c2ccccc2)cc1 5.21 µM
COc1cc(Cl)cc(/C=C/c2ccc3ccccc3n2)c1OC(C)=O 0.414 µM
COc1ccc2oc(=O)c(-c3nc4ccccc4o3)cc2c1 9.27 µM
CC(C)c1ccc(NC(=O)C2=NNC(=O)CC2)cc1 2.33 µM
Cc1ccc(/C=N/c2sc3c(c2C#N)CCC3)s1 0.261 µM
CN(N=Nc1ccc([N+](=O)[O-])cc1)c1ccccc1 4.14 µM
CN(C)/C=C(/C(=O)c1ccc(Cl)cc1)S(=O)(=O)c1ccccc1 18.5 µM
